# Laboratory results reported in PubChem BioAssay (NCATS).
# Records with an inconclusive call do not appear. Entries that show only a call come without a potency. Active and inactive are the calls of the source. Calls come from the whole dose curve; as a rule, active = well fitted inhibition curve with a large enough effect; inconclusive = small, poorly fitted or top-dose-only effect; inactive = flat fitted curve, though single readings scatter.
# Key:
# Assay in all cases: qHTS profiling for inhibitors of Plasmodium falciparum proliferation (AID 504749); note: nearly all actives have a fitted effect of over 60% in size
# Settings in all cases: P. falciparum in erythrocytes, SYBR Green DNA, 72 h; series mostly up to 28.7 µM
# 7G8 = test system: 7G8
# Summary of the method: (§1)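 Quantitative HTS: compounds pinned into medium, infected erythrocytes added (0.3% parasitemia, 2.5% hematocrit), 72 h culture at 37 C under 5% CO2. Saponin/Triton lysis with SYBR Green I, overnight RT, then fluorescence read.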
# AA1029 = test system: AA1029
# Summary of the method: as §1
# AS120 = test system: AS120
# Summary of the method: as §1
# ATS189 = test system: ATS189
# Summary of the method: as §1
# ATS95 = test system: ATS95
# Summary of the method: as §1
# C2A = test system: C2A
# Summary of the method: as §1
# CP185 = test system: CP185
# Summary of the method: as §1
# CP191 = test system: CP191
# Summary of the method: as §1
# CP192 = test system: CP192
# Summary of the method: as §1
# CP203 = test system: CP203
# Summary of the method: as §1
# CP211 = test system: CP211
# Summary of the method: as §1
# CP217 = test system: CP217
# Summary of the method: as §1
# CP237 = test system: CP237
# Summary of the method: as §1
# CP238 = test system: CP238
# Summary of the method: as §1
# CP247 = test system: CP247
# Summary of the method: as §1
# CP250 = test system: CP250
# Summary of the method: as §1
# CP252 = test system: CP252
# Summary of the method: as §1
# CP194 = test system: CP194
# Summary of the method: as §1
# CP201 = test system: CP201
# Summary of the method: as §1
# CP215 = test system: CP215
# Summary of the method: as §1
# Potency is the fitted concentration of half-maximal effect.
Compound,Potency (7G8),Potency (AA1029),Potency (AS120),Potency (ATS189),Potency (ATS95),Potency (C2A),Potency (CP185),Potency (CP191),Potency (CP192),Potency (CP203),Potency (CP211),Potency (CP217),Potency (CP237),Potency (CP238),Potency (CP247),Potency (CP250),Potency (CP252),Potency (CP194),Potency (CP201),Potency (CP215)
Cc1cc(N)c2cc(NC(=O)Nc3ccc4nc(C)cc(N)c4c3)ccc2n1,2.24 µM (active),14.1 µM (active),12.6 µM (active),5.62 µM (active),11.2 µM (active),10 µM (active),11.2 µM (active),0.631 µM (active),3.79 µM (active),5.36 µM (active),3.79 µM (active),8.91 µM (active),5.01 µM (active),12.6 µM (active),12.6 µM (active),11.2 µM (active),inactive,–,–,–
C1CCc2nnnn2CC1,inactive,inactive,inactive,inactive,inactive,inactive,inactive,inactive,inactive,–,inactive,inactive,inactive,inactive,inactive,inactive,inactive,inactive,inactive,inactive
C[C@@H]1C[C@H]2[C@@H]3CCC4=CC(=O)C=C[C@]4(C)[C@@]3(F)[C@@H](O)C[C@]2(C)[C@H]1C(=O)CO,11.2 µM (active),inactive,inactive,0.316 µM (active),inactive,inactive,inactive,inactive,–,–,inactive,inactive,–,inactive,inactive,inactive,inactive,inactive,inactive,inactive
NCCC(O)(P(=O)(O)O)P(=O)(O)O,inactive,inactive,inactive,inactive,inactive,inactive,inactive,inactive,inactive,–,inactive,inactive,inactive,inactive,inactive,inactive,inactive,inactive,inactive,inactive
COc1c(C)c2c(c(O)c1C/C=C(\C)CCC(=O)O)C(=O)OC2,2.51 µM (active),2.51 µM (active),3.16 µM (active),2.51 µM (active),3.16 µM (active),2.82 µM (active),3.16 µM (active),2.82 µM (active),–,3.22 µM (active),4.55 µM (active),2.51 µM (active),3.55 µM (active),3.16 µM (active),–,3.16 µM (active),2.51 µM (active),4.55 µM (active),5.73 µM (active),3.22 µM (active)
CCOc1ccc(Cc2nccc3cc(OCC)c(OCC)cc23)cc1OCC,inactive,inactive,inactive,inactive,inactive,inactive,inactive,–,inactive,inactive,–,–,–,inactive,inactive,inactive,inactive,–,–,–
NC(=O)C(=O)N/N=C/c1ccc([N+](=O)[O-])o1,inactive,inactive,inactive,inactive,inactive,inactive,inactive,inactive,–,–,–,inactive,inactive,inactive,inactive,inactive,inactive,–,–,–
C#C[C@]1(OC(C)=O)CC[C@H]2[C@@H]3CCC4=C[C@@H](OC(C)=O)CC[C@@H]4[C@H]3CC[C@@]21C,inactive,inactive,inactive,inactive,inactive,inactive,inactive,inactive,–,inactive,inactive,inactive,inactive,inactive,inactive,inactive,inactive,inactive,inactive,inactive
O=C1c2ccccc2C(=O)C1c1ccccc1,inactive,inactive,inactive,inactive,inactive,inactive,inactive,inactive,inactive,–,inactive,inactive,inactive,inactive,inactive,inactive,inactive,inactive,inactive,inactive
CC(=O)OCC(=O)[C@@]1(OC(C)=O)[C@@H](C)C[C@H]2[C@@H]3C[C@H](F)C4=CC(=O)C=C[C@]4(C)[C@@]3(F)[C@@H](O)C[C@@]21C,8.91 µM (active),inactive,inactive,inactive,–,inactive,inactive,inactive,inactive,–,inactive,inactive,–,inactive,inactive,inactive,inactive,inactive,inactive,–
CCC(=O)c1c(O)cc(O)cc1O,inactive,inactive,inactive,inactive,inactive,inactive,inactive,inactive,inactive,–,inactive,inactive,inactive,inactive,inactive,inactive,inactive,inactive,inactive,inactive
Cc1c(C(N)=O)cc([N+](=O)[O-])cc1[N+](=O)[O-],inactive,inactive,inactive,inactive,inactive,inactive,inactive,inactive,–,–,inactive,inactive,inactive,inactive,inactive,inactive,inactive,inactive,inactive,inactive
COc1ccc(CN2CCN(C(c3ccc(F)cc3)c3ccc(F)cc3)CC2)c(OC)c1OC,2.82 µM (active),10 µM (active),7.08 µM (active),10 µM (active),12.6 µM (active),12.6 µM (active),10 µM (active),7.94 µM (active),–,–,16.9 µM (active),11.2 µM (active),8.91 µM (active),–,10 µM (active),8.91 µM (active),10 µM (active),15.1 µM (active),15.1 µM (active),–
O=C(Nc1ccc(Cl)c(Cl)c1)C1CC1,inactive,inactive,inactive,inactive,inactive,inactive,inactive,inactive,inactive,–,inactive,inactive,inactive,inactive,inactive,inactive,inactive,inactive,inactive,inactive
CC(O)(P(=O)(O)O)P(=O)(O)O,inactive,inactive,inactive,inactive,inactive,inactive,inactive,inactive,inactive,–,inactive,inactive,inactive,inactive,inactive,inactive,inactive,inactive,inactive,inactive
Oc1c(Cl)cc(Cl)cc1Sc1cc(Cl)cc(Cl)c1O,inactive,inactive,inactive,inactive,inactive,inactive,inactive,inactive,inactive,–,inactive,inactive,inactive,inactive,inactive,inactive,inactive,inactive,inactive,inactive
COc1cccc(CCc2ccccc2OCC(CN(C)C)OC(=O)CCC(=O)O)c1 (configuration not stated),0.631 µM (active),3.98 µM (active),4.47 µM (active),5.62 µM (active),5.62 µM (active),10 µM (active),8.91 µM (active),–,16.9 µM (active),3.38 µM (active),7.57 µM (active),7.94 µM (active),1.12 µM (active),7.08 µM (active),5.62 µM (active),11.2 µM (active),8.91 µM (active),4.78 µM (active),–,8.49 µM (active)
COc1ccc(CCN2CCC(Nc3nc4ccccc4n3Cc3ccc(F)cc3)CC2)cc1,2.24 µM (active),3.55 µM (active),3.55 µM (active),4.47 µM (active),3.98 µM (active),2.51 µM (active),3.55 µM (active),2.24 µM (active),12 µM (active),–,15.1 µM (active),3.55 µM (active),2.24 µM (active),3.55 µM (active),3.98 µM (active),2.24 µM (active),3.16 µM (active),9.53 µM (active),7.57 µM (active),–
OCc1ccccc1O,inactive,inactive,inactive,inactive,inactive,inactive,inactive,inactive,inactive,–,inactive,inactive,inactive,inactive,inactive,inactive,inactive,inactive,inactive,inactive
CC(C)(C)CC(C)(C)c1ccc(O)c(Cc2ccc(Cl)cc2Cl)c1,0.447 µM (active),0.891 µM (active),0.501 µM (active),0.794 µM (active),2 µM (active),2.82 µM (active),3.16 µM (active),1 µM (active),3.79 µM (active),1.69 µM (active),1.51 µM (active),2.82 µM (active),2.51 µM (active),1.41 µM (active),3.16 µM (active),3.16 µM (active),1 µM (active),–,–,1.69 µM (active)
NC(=NCCCCCCN=C(N)/N=C(\N)Nc1ccc(Cl)cc1)/N=C(\N)Nc1ccc(Cl)cc1,0.251 µM (active),1 µM (active),1.26 µM (active),1.78 µM (active),2 µM (active),2.24 µM (active),1.78 µM (active),1.12 µM (active),1.69 µM (active),–,1.51 µM (active),2 µM (active),0.891 µM (active),2.24 µM (active),2.24 µM (active),2.24 µM (active),2 µM (active),1.51 µM (active),3.79 µM (active),1.9 µM (active)
CN1CCC(=C2c3ccccc3Sc3ccccc32)CC1,5.01 µM (active),5.62 µM (active),12.6 µM (active),7.94 µM (active),11.2 µM (active),11.2 µM (active),8.91 µM (active),–,–,3.79 µM (active),13.5 µM (active),11.2 µM (active),8.91 µM (active),11.2 µM (active),7.94 µM (active),11.2 µM (active),7.08 µM (active),10.7 µM (active),–,9.53 µM (active)
CC(C)COC(=O)OCN1C(=O)CN(CCN2CC(=O)N(COC(=O)OCC(C)C)C(=O)C2)CC1=O,inactive,inactive,inactive,inactive,inactive,inactive,inactive,inactive,inactive,–,inactive,inactive,inactive,inactive,inactive,inactive,inactive,inactive,inactive,inactive
CCOC(=O)c1cccc(N)c1,inactive,inactive,inactive,inactive,inactive,inactive,inactive,inactive,–,–,–,inactive,inactive,inactive,inactive,inactive,inactive,–,–,–
COc1cc(-c2ccc(=O)[nH]n2)ccc1OC(F)F,inactive,0.178 µM (active),0.891 µM (active),inactive,0.251 µM (active),inactive,–,–,–,–,–,inactive,0.112 µM (active),–,–,inactive,inactive,–,inactive,–
CC(C)COC(=O)c1ccc(N)cc1,inactive,inactive,inactive,inactive,inactive,inactive,inactive,inactive,inactive,–,inactive,inactive,inactive,inactive,inactive,inactive,inactive,inactive,–,inactive
